High-throughput results (PubChem)
The full list was thinned out, with hits kept by preference.
HT1080 IDH1KD tx: qHTS for induction of synthetic lethality in tumor cells producing 2HG: qHTS for the HT-1080-IDH1KD cell line. HT-1080 IDH1 knockdown viability, ATP luminescence, 48 h. Potency, µM (series often up to 46.1 µM), hits mostly cytotoxic. AID 686971, 2013. hit rate 2% among 360,000
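After a 2 h attachment period, IDH1KD HT-1080 cells took pin-transferred compound for 48 h at 37 °C; ATP-based luminescence after 10 min room-temperature reagent incubation reported viability.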
12-LOX inh: Primary qHTS assay for inhibitors of human arachidonate 12S-lipoxygenase (ALOX12): Round 2; purified 12hLO, xylenol orange hydroperoxide absorbance; Polyunsaturated fatty acid lipoxygenase ALOX12 (Homo sapiens), P18054; Potency, µM (titrated, usually from 108 µM), actives largely listed as inhibitors; hit rate 1.1% among 580,000
Target sequence (P18054 whole entry, looked up): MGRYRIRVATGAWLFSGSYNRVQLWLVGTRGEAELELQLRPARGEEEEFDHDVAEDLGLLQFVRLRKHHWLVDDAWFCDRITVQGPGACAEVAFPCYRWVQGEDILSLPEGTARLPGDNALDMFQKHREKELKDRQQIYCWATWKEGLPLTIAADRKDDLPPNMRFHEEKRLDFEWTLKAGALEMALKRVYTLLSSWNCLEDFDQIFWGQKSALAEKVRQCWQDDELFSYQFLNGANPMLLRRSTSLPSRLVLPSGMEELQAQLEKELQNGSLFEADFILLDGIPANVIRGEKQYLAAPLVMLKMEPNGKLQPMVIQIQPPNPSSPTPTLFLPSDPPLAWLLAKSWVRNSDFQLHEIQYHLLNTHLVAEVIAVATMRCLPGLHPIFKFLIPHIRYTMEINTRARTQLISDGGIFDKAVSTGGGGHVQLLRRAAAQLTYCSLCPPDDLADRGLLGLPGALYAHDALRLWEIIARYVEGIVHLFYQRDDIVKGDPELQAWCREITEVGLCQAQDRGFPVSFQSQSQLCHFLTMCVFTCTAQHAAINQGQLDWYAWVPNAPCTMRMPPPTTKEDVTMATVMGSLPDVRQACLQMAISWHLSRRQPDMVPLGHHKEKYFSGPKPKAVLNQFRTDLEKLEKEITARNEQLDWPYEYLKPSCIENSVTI
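Hydroperoxide product was detected by ferrous iron/xylenol orange as the 573 to 405 nm absorbance ratio. Arachidonic acid at 40 uM (final) was turned over for 30 min at room temperature by 150 nM human 12hLO, pH 7.0 Hepes buffer, after 15 min compound preincubation.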
DT40 TDP1 CPT: qHTS for Inhibitors of human tyrosyl-DNA phosphodiesterase 1 (TDP1): qHTS in cells in presence of CPT | chicken DT40 Tdp1-/-;hTDP1 cells + 20 nM CPT, ATP luminescence, 48 h | Potency, µM (top dose mostly 46.2 µM), hits mostly inhibitors | hit rate 12% among 420,000; further: nearly all actives have a fitted effect of over 55% in size
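Chicken DT40 Tdp1-/- cells stably complemented with human TDP1 were seeded at 400 cells/well in medium containing 20 nM camptothecin, exposed to pin-transferred compounds, and grown at 37 °C for at least 48 hr. Viability was read as ATP luminescence.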
HT1080NT lethal: qHTS for induction of synthetic lethality in tumor cells producing 2HG: qHTS for the HT-1080-NT fibrosarcoma cell line | HT-1080-NT fibrosarcoma viability, CellTiter-Glo ATP luminescence, 48 h | Potency, µM (series often up to 46.1 µM), most hits filed as cytotoxic | hit rate 1.6% among 360,000;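 further: NT is the 2HG producing partner of a matched IDH1 knockdown line; nearly all actives have a fitted effect of over 55% in size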
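A 48-hour cytotoxicity screen used HT-1080-NT cells plated 2 hours before compound delivery. ATP-based CellTiter-Glo luminescence measured viability, normalized to DMSO and no-cell controls.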
IL1B secr inh: qHTS for Inhibitors of Inflammasome Signaling: IL-1-beta AlphaLISA Primary Screen. THP-1 LPS/ATP IL-1B secretion, AlphaLISA, 16 h; hits give low values. activity change, % at 57.5 µM. hit rate 4.7% among 360,000; in the data active means activity change below about -50%; inconclusive means mostly about -30% to -49%
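Secreted IL-1B measured by AlphaLISA bead assay after 16 h compound exposure of THP-1 cells; compounds (final up to 57.5 uM) added 1 h before LPS (250 ng/mL) and ATP (1.25 mM) stimulation; lower signal means less secretion.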
TDP1 cell noCPT: qHTS for Inhibitors of human tyrosyl-DNA phosphodiesterase 1 (TDP1): qHTS in cells in absence of CPT. DT40 Tdp1-/- hTDP1 cells, no CPT, ATP luminescence, 48 h. Potency, µM (highest dose often 46.2 µM), hits mostly inhibitors. hit rate 15% among 420,000. AID 686978, 2013; further: nearly all actives have a fitted effect of over 55% in size
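Readout: luminescence from CellTiter-Glo after 30 min in the dark at RT. Cells: DT40 Tdp1-/- with stable hTDP1, 400/well. Exposure: compounds alone, ≥48 hr, 37 °C.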
Hits are given with their value; 0 = inactive; ? = inconclusive; - = no result given. Unless noted, the call rests on the fitted dose curve; in most records, active means well fitted curve in the direction sought with a large enough effect; inconclusive means small, poorly fitted or top-dose-only effect, or another doubt; inactive means no such curve, though single readings can be large; an effect the other way counts as inactive or inconclusive.

SMILES | HT1080 IDH1KD tx | 12-LOX inh | DT40 TDP1 CPT | HT1080NT lethal | IL1B secr inh | TDP1 cell noCPT
CC(C)(CNC(=O)CCCc1ccc(Cl)cc1)C(N)=O | - | 0 | - | - | - | -
CC(=O)c1ccc(NC(=O)Cn2c(=O)nc(-c3ccccc3)c3ccccc32)cc1 | - | 0 | 0 | - | - | 0
C#CCOCCOCCOCCNc1nc(N2CCN(C(=O)[C@H](CCCCN)n3cc(CC(C)O)nn3)CC2)nc(N2CCN(C(=O)[C@H](CCCCN)n3cc(CC(C)O)nn3)CC2)n1 (stereo not given in full) | 0 | 12.6µM | 0 | 0 | 0 | 0
Cc1ccc(S(=O)(=O)N(C)c2ccc(C(=O)NCCc3ccccc3)cc2)cc1 | 0 | ? | ? | 0 | 0 | ?
CCSCCc1nnc(NC(=O)Nc2cccc(C(F)(F)F)c2)s1 | ? | 0 | 4.1µM | ? | -69 | 2.3µM
COc1cccc(/C=N/NC(=O)C(=O)N2CCCC2)c1O | 0 | 0 | ? | ? | 0 | 16µM
COc1ccc(Cl)c2sc(N(CCN(C)C)C(=O)c3ccc4c(c3)OCCO4)nc12 | 0 | ? | ? | 0 | -96 | ?
N#Cc1ccc(CN2CCN(C(=O)CC(NC(=O)c3ccccc3)c3ccccc3)CC2)cc1 (stereo not given) | 0 | 0 | ? | 0 | 0 | ?
C=C1CC2C3CC[C@@]4(OCOC45COCO5)[C@@]3(C)C(O)CC2[C@@]2(C)CCC(=O)C=C12 (stereo not given in full) | ? | 0 | ? | 0 | -101 | 18µM
N#Cc1ccc(/C=C2\Oc3cc(O)ccc3C2=O)cc1 | - | 0 | - | - | - | -
COc1ccc(S(=O)(=O)NCc2ccccn2)cc1C | 0 | 0 | 0 | 0 | 0 | 0
CCOc1ccc(NC(=O)c2nn(Cc3ccccc3)c(=O)c3ccccc23)cc1 | - | 0 | - | - | - | -
COc1ccc(C(CC(=O)N(C)Cc2cc(C)no2)c2ccccc2)cc1 (stereo not given) | - | 0 | - | - | - | -
COc1ccc(NC(=O)C(c2ccnc3ccccc23)n2c(=O)c(-c3ccco3)nc3ccccc32)cc1 (stereo not given) | 0 | 0 | ? | 0 | 0 | ?
Cc1cc(Cl)ccc1NC(=O)CN1C(=O)C(=O)N(C2CCCC2)C1=O | 0 | 0 | 0 | 0 | 0 | 0
CCOc1ccc(NC(=O)C2CCN(S(=O)(=O)c3c(C)noc3/C=C/c3c(C)cc(C)cc3C)CC2)cc1 | - | 0 | 9.2µM | - | - | 6.51µM
COC1=CC(=O)C=C(OC)C1(O)CC(C)=O | 0 | 0 | 4.11µM | 0 | 0 | 3.66µM
CCCCC1(Cc2ccc([N+](=O)[O-])cc2)C(=O)N(c2ccccc2)N(c2ccccc2)C1=O | ? | 0 | ? | 0 | -58 | ?
O=c1ccn([C@@H]2O[C@H](COP(=O)(O)O)[C@@H](O)[C@H]2O)c(=O)[nH]1 | - | 0 | ? | - | - | 0
Cc1ccccc1-c1cc(C(=O)n2cccn2)c2cc(Cl)ccc2n1 | 10µM | 0 | ? | ? | 0 | 0
Cc1ccc(-c2nc3ccc(Br)cn3c2Cc2cccc(F)c2)cc1 | ? | ? | 16µM | ? | 0 | ?
COc1ccc(CC(=O)N2CCC(CCC(=O)Nc3ccccc3)CC2)cc1 | 0 | 0 | 0 | 0 | 0 | ?
COc1ccc(-c2c(C#N)c(N)n(N)c(=O)c2C#N)cc1Cl | 0 | 0 | 0 | 0 | 0 | ?
CC(C)C(=O)Nc1ccc(C(=O)NNC(=S)NC(=O)c2ccco2)cc1 | 0 | 0 | ? | 0 | 0 | ?
Cc1ccc(C(=O)NC(=S)NCC2CCCO2)cc1Br (stereo not given) | 0 | 28µM | ? | 0 | 0 | 29µM
CCCCc1c(-c2ccccc2OC)ncn1Cc1cc(F)cc(F)c1 | - | 0 | - | - | - | -
O=C(NC(=S)Nc1ccc(N2CCCC2)cc1)c1ccc(F)cc1 | 0 | ? | 0 | 0 | 0 | 0
O=C(NC12CC3CC(CC(C3)C1)C2)c1ccc(Br)o1 | 0 | 0 | 0 | 0 | 0 | ?
